Source: the supplement of paper PMC10849652
The full data set covers some 7,900 targets. This sample favours those with a hit. About 0.6% of all pairs of compound and target were hits. Values without a mark were called inactive.

Legend:
Assay in all cases: log2 fold change, soluble protein after heating vs DMSO (PISA); higher = thermal stabilisation; K562 cells, 10 uM, 30 min; active = over 0.2 and 3.5 SD of the protein, either way, in both replicates (recomputed)
[1] = compound: CS(=O)(=O)c1ccc(-c2cnc(N)c(C(=O)Nc3ccccc3)n2)cc1
Outline: (§1)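 K562 cells at 2×10^6 cells/mL were treated with 10 μM compound for 30 min. Aliquots were heated for 3 min across 48°C-58°C, pooled, and extracted in PBS with 0.5% NP-40 at 4°C; soluble protein was the supernatant after 21,000xg for 90 min. Soluble protein was quantified by TMTpro 16plex LC-MS/MS with channel sums equalised, and reported as log2 fold change in thermal stability against DMSO controls, with values from duplicates.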

crizotinib = compound: C[C@@H](Oc1cc(-c2cnn(C3CCNCC3)c2)cnc1N)c1c(Cl)ccc(F)c1Cl [crizotinib]
Outline: as §1

[2] = compound: C[C@@H]1COCCN1C2=NC(=NC(=C2)C3(CC3)S(=O)(=O)C)C4=C5C=CNC5=CC=C4
Outline: as §1

[3] = compound: C[C@H](C1=CC=C(C=C1)C(=O)NC2=C3C=CNC3=NC=C2)N
Outline: as §1

duvelisib = compound: C[C@H](Nc1ncnc2nc[nH]c12)c1cc2cccc(Cl)c2c(=O)n1-c1ccccc1 [duvelisib]
Outline: as §1

gandotinib = compound: Cc1cc(Nc2cc(CN3CCOCC3)c3nc(C)c(Cc4ccc(Cl)cc4F)n3n2)n[nH]1 [gandotinib]
Outline: as §1

tozasertib = compound: Cc1cc(Nc2cc(N3CCN(C)CC3)nc(Sc3ccc(NC(=O)C4CC4)cc3)n2)n[nH]1 [tozasertib]
Outline: as §1

[4] = compound: Cc1cc(SCc2sc(-c3ccc(C(F)(F)F)cc3)nc2C)ccc1OCC(=O)O
Outline: as §1

doramapimod = compound: Cc1ccc(-n2nc(C(C)(C)C)cc2NC(=O)Nc2ccc(OCCN3CCOCC3)c3ccccc23)cc1 [doramapimod]
Outline: as §1

ispinesib = compound: Cc1ccc(C(=O)N(CCCN)[C@@H](c2nc3cc(Cl)ccc3c(=O)n2Cc2ccccc2)C(C)C)cc1 [ispinesib]
Outline: as §1

bafetinib = compound: Cc1ccc(NC(=O)c2ccc(CN3CC[C@H](N(C)C)C3)c(C(F)(F)F)c2)cc1Nc1nccc(-c2cncnc2)n1 [bafetinib]
Outline: as §1

[5] = compound: Cc1cccc(CC(=O)N2CCc3c2ccc(-c2cn(C)c4ncnc(N)c24)c3F)n1
Outline: as §1

nilotinib = compound: Cc1cn(-c2cc(NC(=O)c3ccc(C)c(Nc4nccc(-c5cccnc5)n4)c3)cc(C(F)(F)F)c2)cn1 [nilotinib]
Outline: as §1

[6] = compound: Cc1nc(Nc2n[nH]c3c2CN(C(=O)N[C@H](CN(C)C)c2ccccc2)C3(C)C)c2sccc2n1
Outline: as §1

dasatinib = compound: Cc1nc(Nc2ncc(C(=O)Nc3c(C)cccc3Cl)s2)cc(N2CCN(CCO)CC2)n1 [dasatinib]
Outline: as §1

[7] = compound: Cc1ncc(-c2ccnc(Nc3ccc(S(C)(=O)=O)cc3)n2)n1C(C)C
Outline: as §1

[8] = compound: Cn1cc(-c2ccc3c(c2)CCN3C(=O)Cc2cccc(C(F)(F)F)c2)c2c(N)ncnc21
Outline: as §1

[9] = compound: Cn1cc(-c2ccc3nnc(C(F)(F)c4ccc5ncccc5c4)n3n2)cn1
Outline: as §1

tipifarnib = compound: Cn1cncc1[C@@](N)(c1ccc(Cl)cc1)c1ccc2c(c1)c(-c1cccc(Cl)c1)cc(=O)n2C [tipifarnib]
Outline: as §1

mubritinib = compound: FC(F)(F)c1ccc(/C=C/c2nc(COc3ccc(CCCCn4ccnn4)cc3)co2)cc1 [mubritinib]
Outline: as §1

Chain of UniProt P27708 (P27708 whole entry, looked up): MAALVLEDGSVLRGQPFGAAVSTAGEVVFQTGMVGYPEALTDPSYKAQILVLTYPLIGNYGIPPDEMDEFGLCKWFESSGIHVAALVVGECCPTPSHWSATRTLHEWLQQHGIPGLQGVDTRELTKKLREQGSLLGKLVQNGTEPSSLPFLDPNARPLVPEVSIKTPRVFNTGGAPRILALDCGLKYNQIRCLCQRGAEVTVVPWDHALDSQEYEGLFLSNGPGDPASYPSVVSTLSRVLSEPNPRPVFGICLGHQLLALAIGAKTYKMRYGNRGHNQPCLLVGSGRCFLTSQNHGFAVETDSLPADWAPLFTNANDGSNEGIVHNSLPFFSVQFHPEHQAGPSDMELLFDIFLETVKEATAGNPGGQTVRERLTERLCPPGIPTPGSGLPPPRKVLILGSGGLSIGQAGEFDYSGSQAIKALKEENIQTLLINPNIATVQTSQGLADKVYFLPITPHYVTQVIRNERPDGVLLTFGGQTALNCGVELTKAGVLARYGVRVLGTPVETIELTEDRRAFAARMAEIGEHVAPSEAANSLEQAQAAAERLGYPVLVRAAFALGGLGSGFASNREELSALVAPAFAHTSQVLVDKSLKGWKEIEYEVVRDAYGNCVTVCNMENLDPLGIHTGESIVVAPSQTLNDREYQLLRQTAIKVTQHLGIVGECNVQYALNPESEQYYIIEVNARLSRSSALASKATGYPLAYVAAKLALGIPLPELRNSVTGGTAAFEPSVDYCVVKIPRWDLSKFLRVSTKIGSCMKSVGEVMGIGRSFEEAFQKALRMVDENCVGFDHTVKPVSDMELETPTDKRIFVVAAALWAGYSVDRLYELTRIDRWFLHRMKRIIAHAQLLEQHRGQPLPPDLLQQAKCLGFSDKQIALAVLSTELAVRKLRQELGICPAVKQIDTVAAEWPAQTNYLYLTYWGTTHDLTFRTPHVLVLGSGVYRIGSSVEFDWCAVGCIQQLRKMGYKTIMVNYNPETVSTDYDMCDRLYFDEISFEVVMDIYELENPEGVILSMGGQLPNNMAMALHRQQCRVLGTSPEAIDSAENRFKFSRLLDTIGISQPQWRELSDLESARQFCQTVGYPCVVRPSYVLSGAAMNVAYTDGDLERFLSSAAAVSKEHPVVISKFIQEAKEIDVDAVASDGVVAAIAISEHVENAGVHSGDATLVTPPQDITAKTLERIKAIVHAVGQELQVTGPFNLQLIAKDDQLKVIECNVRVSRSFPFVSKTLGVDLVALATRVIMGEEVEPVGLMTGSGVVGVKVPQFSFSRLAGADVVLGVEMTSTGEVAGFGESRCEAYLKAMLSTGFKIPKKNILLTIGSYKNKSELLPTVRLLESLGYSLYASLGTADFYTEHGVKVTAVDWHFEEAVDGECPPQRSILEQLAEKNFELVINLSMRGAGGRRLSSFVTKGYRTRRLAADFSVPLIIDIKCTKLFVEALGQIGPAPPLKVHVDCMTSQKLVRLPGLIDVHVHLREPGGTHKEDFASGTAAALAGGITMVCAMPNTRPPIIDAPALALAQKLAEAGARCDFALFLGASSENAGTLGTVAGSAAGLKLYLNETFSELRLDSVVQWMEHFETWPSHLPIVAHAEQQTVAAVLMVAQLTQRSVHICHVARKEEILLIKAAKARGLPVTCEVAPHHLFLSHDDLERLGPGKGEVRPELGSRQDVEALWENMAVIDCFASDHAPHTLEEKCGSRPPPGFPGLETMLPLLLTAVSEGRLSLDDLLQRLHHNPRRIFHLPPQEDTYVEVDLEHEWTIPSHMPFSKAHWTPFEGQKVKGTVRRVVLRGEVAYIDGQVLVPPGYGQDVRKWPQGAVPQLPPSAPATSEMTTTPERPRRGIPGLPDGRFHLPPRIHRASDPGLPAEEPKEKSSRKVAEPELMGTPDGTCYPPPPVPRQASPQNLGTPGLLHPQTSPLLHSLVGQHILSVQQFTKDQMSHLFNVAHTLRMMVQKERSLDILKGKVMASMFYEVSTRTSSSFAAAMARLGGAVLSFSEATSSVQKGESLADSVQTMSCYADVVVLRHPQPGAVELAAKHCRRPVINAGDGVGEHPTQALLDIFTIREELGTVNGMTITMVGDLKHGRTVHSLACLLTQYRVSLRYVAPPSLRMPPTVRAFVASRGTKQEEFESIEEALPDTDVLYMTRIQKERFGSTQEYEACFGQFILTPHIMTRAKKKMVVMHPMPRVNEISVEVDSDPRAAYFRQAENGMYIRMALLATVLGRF
Chain of UniProt Q13555 (Q13555 whole entry, looked up): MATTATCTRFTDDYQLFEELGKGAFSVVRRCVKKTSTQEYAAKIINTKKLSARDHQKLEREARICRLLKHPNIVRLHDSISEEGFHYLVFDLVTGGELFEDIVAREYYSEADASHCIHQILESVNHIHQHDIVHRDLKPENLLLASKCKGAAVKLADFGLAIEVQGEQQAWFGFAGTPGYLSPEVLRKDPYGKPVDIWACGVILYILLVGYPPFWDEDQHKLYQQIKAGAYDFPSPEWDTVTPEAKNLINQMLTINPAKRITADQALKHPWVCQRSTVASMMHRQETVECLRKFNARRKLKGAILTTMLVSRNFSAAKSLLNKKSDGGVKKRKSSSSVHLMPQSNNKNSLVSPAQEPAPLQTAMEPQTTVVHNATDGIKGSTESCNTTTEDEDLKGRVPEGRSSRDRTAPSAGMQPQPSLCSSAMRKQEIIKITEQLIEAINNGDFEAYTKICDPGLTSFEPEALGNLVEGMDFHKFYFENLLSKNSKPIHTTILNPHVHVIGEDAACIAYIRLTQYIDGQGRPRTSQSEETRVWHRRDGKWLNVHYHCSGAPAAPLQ
Chain of UniProt Q12873 (Q12873 whole entry, looked up): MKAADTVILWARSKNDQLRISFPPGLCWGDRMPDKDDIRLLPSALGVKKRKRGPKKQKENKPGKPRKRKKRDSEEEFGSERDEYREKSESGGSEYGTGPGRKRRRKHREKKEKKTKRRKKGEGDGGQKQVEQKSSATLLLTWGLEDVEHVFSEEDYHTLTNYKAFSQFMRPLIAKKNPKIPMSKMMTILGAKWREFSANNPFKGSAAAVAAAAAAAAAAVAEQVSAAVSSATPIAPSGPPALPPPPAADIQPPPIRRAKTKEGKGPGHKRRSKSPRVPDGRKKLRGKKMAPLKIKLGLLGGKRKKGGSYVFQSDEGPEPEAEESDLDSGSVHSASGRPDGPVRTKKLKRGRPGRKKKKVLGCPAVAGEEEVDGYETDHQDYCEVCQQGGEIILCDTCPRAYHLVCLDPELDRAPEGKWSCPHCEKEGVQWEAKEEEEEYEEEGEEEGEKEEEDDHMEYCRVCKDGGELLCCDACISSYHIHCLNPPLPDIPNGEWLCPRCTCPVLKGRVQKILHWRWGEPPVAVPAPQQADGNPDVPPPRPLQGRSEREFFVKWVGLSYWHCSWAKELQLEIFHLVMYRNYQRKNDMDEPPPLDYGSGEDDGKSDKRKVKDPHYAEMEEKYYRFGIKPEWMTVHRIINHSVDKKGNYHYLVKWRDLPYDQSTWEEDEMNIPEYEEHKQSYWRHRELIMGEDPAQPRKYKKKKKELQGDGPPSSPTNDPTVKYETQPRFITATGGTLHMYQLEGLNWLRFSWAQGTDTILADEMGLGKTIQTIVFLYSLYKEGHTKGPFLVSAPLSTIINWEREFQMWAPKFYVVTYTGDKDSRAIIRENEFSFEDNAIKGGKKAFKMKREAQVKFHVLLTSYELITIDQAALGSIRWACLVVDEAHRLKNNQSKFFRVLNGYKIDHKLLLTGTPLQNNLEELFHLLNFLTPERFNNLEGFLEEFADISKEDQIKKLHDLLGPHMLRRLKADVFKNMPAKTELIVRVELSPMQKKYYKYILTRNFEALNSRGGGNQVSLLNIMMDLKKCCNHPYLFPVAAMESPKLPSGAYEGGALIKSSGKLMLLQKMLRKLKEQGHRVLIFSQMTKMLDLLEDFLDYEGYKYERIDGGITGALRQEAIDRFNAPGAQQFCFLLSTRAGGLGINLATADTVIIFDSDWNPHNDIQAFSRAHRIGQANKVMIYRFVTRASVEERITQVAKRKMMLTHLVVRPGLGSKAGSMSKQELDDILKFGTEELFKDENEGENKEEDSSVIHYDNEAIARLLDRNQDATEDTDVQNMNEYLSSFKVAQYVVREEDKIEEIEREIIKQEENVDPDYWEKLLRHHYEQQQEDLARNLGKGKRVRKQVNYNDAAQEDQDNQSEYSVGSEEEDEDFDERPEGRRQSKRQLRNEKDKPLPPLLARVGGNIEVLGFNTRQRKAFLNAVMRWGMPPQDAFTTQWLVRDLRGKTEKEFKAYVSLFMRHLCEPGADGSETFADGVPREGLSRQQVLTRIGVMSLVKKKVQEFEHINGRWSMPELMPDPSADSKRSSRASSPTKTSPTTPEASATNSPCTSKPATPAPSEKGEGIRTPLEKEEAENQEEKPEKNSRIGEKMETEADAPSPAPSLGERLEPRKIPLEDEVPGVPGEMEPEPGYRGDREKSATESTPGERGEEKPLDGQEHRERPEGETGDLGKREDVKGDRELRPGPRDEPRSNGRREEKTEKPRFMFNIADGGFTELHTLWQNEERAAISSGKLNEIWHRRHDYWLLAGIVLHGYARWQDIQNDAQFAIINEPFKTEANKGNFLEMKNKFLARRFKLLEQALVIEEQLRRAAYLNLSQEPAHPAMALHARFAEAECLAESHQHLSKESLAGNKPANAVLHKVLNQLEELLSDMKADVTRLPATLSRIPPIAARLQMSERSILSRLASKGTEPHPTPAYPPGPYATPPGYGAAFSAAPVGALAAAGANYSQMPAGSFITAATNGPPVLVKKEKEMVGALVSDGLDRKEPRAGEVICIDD
Chain of UniProt P05937 (P05937 whole entry, looked up): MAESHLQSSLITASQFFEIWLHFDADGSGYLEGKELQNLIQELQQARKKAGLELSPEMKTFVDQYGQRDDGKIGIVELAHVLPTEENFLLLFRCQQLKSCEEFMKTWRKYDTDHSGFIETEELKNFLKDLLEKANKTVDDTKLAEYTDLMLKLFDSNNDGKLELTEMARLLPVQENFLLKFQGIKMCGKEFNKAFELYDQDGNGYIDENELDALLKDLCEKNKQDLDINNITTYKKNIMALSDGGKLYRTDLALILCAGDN

Target	log2 fold change [1]	log2 fold change (crizotinib)	log2 fold change [2]	log2 fold change [3]	log2 fold change (duvelisib)	log2 fold change (gandotinib)	log2 fold change (tozasertib)	log2 fold change [4]	log2 fold change (doramapimod)	log2 fold change (ispinesib)	log2 fold change (bafetinib)	log2 fold change [5]	log2 fold change (nilotinib)	log2 fold change [6]	log2 fold change (dasatinib)	log2 fold change [7]	log2 fold change [8]	log2 fold change [9]	log2 fold change (tipifarnib)	log2 fold change (mubritinib)
CDK12 (UniProt Q9NYV4)	-0.056	-0.054	-0.362	0.376	-0.161	-1.11 (active)	-0.125	0.051	0.299	0	0.298	0.079	0.136	-0.631 (active)	0.23	-0.301	-0.484	-0.123	0.156	-0.043
CEPT1 (UniProt Q9Y6K0)	0.055	-0.226	0.146	0.042	-0.022	-0.268	-0.019	0.047	0.021	-0.214	-0.048	0.032	-0.052	0.156	-0.008	0.044	0.031	-0.014	-0.055	-0.012
CAD (UniProt P27708)	0.014	-0.271 (active)	0	0.033	-0.013	-0.013	-0.115	0.053	-0.028	-0.106	0.011	0.06	-0.095	-0.008	-0.386 (active)	0.081	-0.012	-0.097	-0.032	-0.006
CASTOR2 (UniProt A6NHX0)	-0.053	0.045	0.088	-0.022	0.075	-0.018	-0.113	0.008	0.037	0.018	-0.063	0.019	0.011	0.02	-0.024	-0.039	-0.019	-0.032	-0.311	-0.032
CCDC59 (UniProt Q9P031)	0.09	-0.084	0	0.389	-0.157	0.186	0.01	0.006	0.164	-0.136	0.117	-0.041	0.032	0.048	0.037	0.028	-0.277	-0.13	0.09	-0.056
C9orf72 (UniProt Q96LT7)	0.058	-0.134	-0.024	-0.048	0.008	-0.313 (active)	-0.019	0.057	0.01	0.04	0.029	-0.018	0.031	0.073	-0.004	0.006	0.085	-0.05	0.033	0.021
CHCHD2 (UniProt Q9Y6H1)	0	0.161	-0.017	-0.075	0.097	-0.107	0.059	-0.016	-0.037	0.066	-0.026	-0.002	0.037	0.029	0.075	-0.086	0.116	-0.02	-0.06	0.04
CAMK2G isoform 6 (UniProt Q13555)	-0.02	-0.146	-0.064	-0.116	-0.025	-0.041	0.028	-0.004	0.073	0	0.064	-0.148	0.002	0.642 (active)	-0.11	0.083	0.01	-0.073	-0.025	-0.008
CALB1 (UniProt P05937)	0.033	-0.166	0.015	-0.039	-0.031	-0.038	0.022	0.017	-0.006	-0.105	-0.076	-0.018	-0.018	0.025	0.014	-0.015	0.013	0.046	0	0.01
C4orf33 (UniProt Q8N1A6)	0.025	-0.098	0.001	-0.209	0.033	0.019	-0.093	0.005	-0.003	-0.038	-0.143	0.01	0.03	-0.024	-0.002	-0.1	0.056	0.031	-0.007	0.054
CD81 (UniProt P60033)	-0.03	0.162	0.107	-0.232	-0.041	0.019	-0.007	-0.084	-0.025	0.207	0.089	-0.026	0.051	0.016	0.079	-0.015	0.108	0.131	0.041	0.05
CHD3 isoform 3 (UniProt Q12873)	-0.036	-0.128	0.068	0.079	0.01	0.237	0.23	0.14	0.026	-0.193	0.01	0.004	-0.093	-0.274	-0.086	-0.172	-0.06	0.063	-0.089	-0.058
CLCN3 (UniProt P51790)	-0.05	-0.191	0.012	-0.003	0.046	-0.062	0.04	-0.006	-0.03	-0.549 (active)	-0.112	-0.022	-0.007	0.04	0.019	-0.027	0.03	0.049	0.015	0.024
CLASP2 isoform 3 (UniProt O75122)	-0.035	-0.201	0.044	-0.029	0.047	-0.314 (active)	-0.06	0.074	-0.007	-0.054	0.016	0.058	-0.067	-0.279 (active)	-0.175	-0.188	0.013	0.012	-0.089	0.022
CDK8 (UniProt P49336)	-0.049	-0.029	0.033	0.248	-0.071	-0.13	-0.199	0.155	0.425 (active)	0.031	0.109	0.014			0.067		0.057	0.018	0	0.01
